Among the data in PubChem BioAssay are growth inhibition, inhibition and outcome values, retold here.

Experiment [1] in a line: antimalarial activity against Dd2 strain (AID 2302;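 active = growth inhibition above 50% at the single 2 µM test dose, taken to imply half-maximal potency below 2 µM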;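 also: 0% = DMSO untreated growth and 100% = chloroquine plus artemisinin killed control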). The note with it: P. falciparum Dd2 in RBCs, LDH growth readout, 72 h; at 2 µM; active compounds read high.
The nature of experiment [2]: human hepatoma cell viability loss – ATP luminescence, cytotoxicity control for P. falciparum antimalarial project, primary screen (AID 2303;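 active = inhibition above 50%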;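 also: 0% = DMSO wells and 100% = digitonin-killed cells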). Conditions: HepG2 viability, 24-48 h, at 10 µM, active compounds read high.
In experiment [3] the target is L-lactate dehydrogenase (Plasmodium falciparum (isolate CDC / Honduras)) (UniProt Q27743). Kind of experiment: PfLDH activity inhibition – cell lysate, 3D7 strain, counter-screen for P. falciparum growth inhibition project (AID 2304).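 Also: 0% = vehicle and 100% = reference inhibitor.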 The note with it: P. falciparum 3D7 crude extract, LDH APAD/NBT absorbance; at 2 µM; active compounds read high. In general terms: The purpose of a counterscreen is to sort out artefacts and off-target activity.

Experiment [4] in a line: inhibition of 3D7 malaria parasite growth – strain 3D7 (AID 2306).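 Also: 0% = DMSO wells and 100% = chloroquine plus artemisinin control wells.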 The note with it: P. falciparum 3D7 erythrocytic growth, LDH absorbance, 72 h; at 2 µM; active compounds read high.
Experiment [5] concerns the target Calcium-dependent protein kinase 1 (Plasmodium falciparum (isolate 3D7)) (UniProt P62344). As to the kind of experiment: PfCDPK1 kinase inhibitors, biochemical, TCAMS library (AID 1159585; cut-off not given, nearly all actives have IC50 up to about 0.98 µM;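 also: inhibitors leave more ATP so luminescence rises with inhibition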). Conditions: recombinant PfCDPK1, Kinase-Glo ATP depletion luminescence.
The target in experiment [6] is Plasmodium falciparum protein kinase 6 (PK6, PF3D7_1337100) (UniProt Q8IDW1). As to the kind of experiment: PfPK6 kinase inhibitors, biochemical, TCAMS library (AID 1159586). The note with it: recombinant PfPK6, Kinase-Glo ATP depletion luminescence. Background: In Kinase-Glo more light means more ATP remaining.
For experiment [7], the target named is Protein kinase 7 (PK7), Plasmodium falciparum 3D7 (PF3D7_0213400) (UniProt Q7YTF7). As to the kind of experiment: inhibition of Plasmodium PK7 catalytic activity – biochemical, TCAMS antimalarial set, Kinase-Glo luminescence (AID 1159587). Conditions: recombinant PfPK7, Kinase-Glo ATP depletion luminescence.
Experiment [8] concerns the target Calcium-dependent protein kinase 4 (Plasmodium falciparum (isolate 3D7)) (UniProt Q8IBS5). As to the kind of experiment: PfCDPK4 kinase inhibitors, biochemical, TCAMS library (AID 1159588; cut-off not given, nearly all actives have IC50 up to about 0.91 µM). Conditions: recombinant PfCDPK4, Kinase-Glo ATP depletion luminescence.

Molecules are shown by their SMILES. “And” between values parts separate entries of the source, which are not always exact repeats. Identical values can stand only once. A number with no mark means an inactive call. For some assays here: Measured potencies and affinities stand elsewhere. The source made the active and inactive calls. Unless noted, no rule for the calls is given here.

Sequence of L-lactate dehydrogenase (Plasmodium falciparum (isolate CDC / Honduras)) (Q27743 whole entry, looked up): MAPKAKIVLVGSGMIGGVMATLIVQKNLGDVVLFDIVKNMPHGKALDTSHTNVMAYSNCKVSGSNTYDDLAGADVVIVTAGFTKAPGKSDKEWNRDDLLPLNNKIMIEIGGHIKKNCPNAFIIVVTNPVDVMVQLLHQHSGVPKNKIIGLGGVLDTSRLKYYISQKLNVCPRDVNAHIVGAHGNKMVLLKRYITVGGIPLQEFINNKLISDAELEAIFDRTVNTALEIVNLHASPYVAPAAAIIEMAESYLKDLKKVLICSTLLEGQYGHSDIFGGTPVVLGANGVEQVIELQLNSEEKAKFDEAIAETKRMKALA
Sequence of Calcium-dependent protein kinase 1 (Plasmodium falciparum (isolate 3D7)) (P62344 whole entry, looked up): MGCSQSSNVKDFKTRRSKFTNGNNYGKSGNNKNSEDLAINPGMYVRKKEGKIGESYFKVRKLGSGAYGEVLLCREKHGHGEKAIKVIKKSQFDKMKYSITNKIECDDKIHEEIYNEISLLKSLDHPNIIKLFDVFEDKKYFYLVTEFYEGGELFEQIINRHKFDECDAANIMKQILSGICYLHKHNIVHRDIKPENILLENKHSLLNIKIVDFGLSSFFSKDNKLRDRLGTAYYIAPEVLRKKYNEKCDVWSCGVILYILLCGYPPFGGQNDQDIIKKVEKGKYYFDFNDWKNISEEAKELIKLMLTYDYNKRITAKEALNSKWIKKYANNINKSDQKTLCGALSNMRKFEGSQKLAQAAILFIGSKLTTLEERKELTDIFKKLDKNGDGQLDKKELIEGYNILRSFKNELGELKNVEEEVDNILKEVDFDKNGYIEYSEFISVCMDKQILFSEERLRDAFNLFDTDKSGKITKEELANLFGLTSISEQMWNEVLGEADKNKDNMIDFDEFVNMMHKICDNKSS
Sequence of Plasmodium falciparum protein kinase 6 (PK6, PF3D7_1337100) (Q8IDW1 1-305): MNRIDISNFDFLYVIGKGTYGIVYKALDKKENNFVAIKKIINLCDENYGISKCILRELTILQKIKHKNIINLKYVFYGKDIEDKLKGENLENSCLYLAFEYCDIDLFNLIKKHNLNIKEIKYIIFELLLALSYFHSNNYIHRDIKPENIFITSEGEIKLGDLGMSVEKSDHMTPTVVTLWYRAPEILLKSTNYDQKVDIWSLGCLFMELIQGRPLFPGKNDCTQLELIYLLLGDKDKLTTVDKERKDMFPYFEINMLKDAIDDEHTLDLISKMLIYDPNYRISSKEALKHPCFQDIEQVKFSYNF
Sequence of Protein kinase 7 (PK7), Plasmodium falciparum 3D7 (PF3D7_0213400) (Q7YTF7 1-343): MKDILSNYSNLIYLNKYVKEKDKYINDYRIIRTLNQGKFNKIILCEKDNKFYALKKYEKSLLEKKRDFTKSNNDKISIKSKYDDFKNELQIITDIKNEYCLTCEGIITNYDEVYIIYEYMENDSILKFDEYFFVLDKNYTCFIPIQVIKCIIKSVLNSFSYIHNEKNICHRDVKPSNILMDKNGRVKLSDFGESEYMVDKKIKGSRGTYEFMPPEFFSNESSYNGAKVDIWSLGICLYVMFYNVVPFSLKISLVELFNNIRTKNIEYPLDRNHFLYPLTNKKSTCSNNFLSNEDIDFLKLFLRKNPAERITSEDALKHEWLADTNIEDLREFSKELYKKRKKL
Sequence of Calcium-dependent protein kinase 4 (Plasmodium falciparum (isolate 3D7)) (Q8IBS5 whole entry, looked up): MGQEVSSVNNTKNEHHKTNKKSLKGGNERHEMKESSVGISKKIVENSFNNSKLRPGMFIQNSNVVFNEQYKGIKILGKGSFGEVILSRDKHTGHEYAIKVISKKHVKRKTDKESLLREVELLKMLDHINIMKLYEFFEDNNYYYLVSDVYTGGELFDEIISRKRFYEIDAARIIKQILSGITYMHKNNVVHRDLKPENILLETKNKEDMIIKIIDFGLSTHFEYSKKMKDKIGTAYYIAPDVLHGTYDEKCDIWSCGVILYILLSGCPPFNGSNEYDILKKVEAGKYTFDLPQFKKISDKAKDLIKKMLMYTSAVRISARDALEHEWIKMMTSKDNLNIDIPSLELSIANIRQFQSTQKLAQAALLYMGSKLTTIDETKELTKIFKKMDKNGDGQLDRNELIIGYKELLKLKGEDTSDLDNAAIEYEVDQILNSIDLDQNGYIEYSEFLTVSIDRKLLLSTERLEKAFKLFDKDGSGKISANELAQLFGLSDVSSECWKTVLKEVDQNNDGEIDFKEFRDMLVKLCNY

The inhibition is the relative decrease from the control value, in per cent. Regarding `Cc1[nH]c2c(C)cc(NS(C)(=O)=O)cc2c1C1CCN(CC2CCN(C(=O)/C=C/c3ccc(Cl)c(Cl)c3)CC2)CC1`, the growth inhibition in experiment [1] is 99% (active); in experiment [4] it was 100% (active). Also, the inhibition in experiment [2] is 33%; in experiment [3], 1%. For the same molecule, the result in experiment [5], in experiment [6], in experiment [7] and in experiment [8] was inactive.

As for `CC[C@H]1CN2CC[C@@H]1C[C@H]2[C@H](O)c1cc(N2CCC(C)CC2)nc2ccc(OC)cc12`, the growth inhibition is 98% (active) in experiment [1] and 99% (active) in experiment [4]. Further, the inhibition in experiment [2] is 16%; in experiment [3] it was 1%. The result in experiment [5], in experiment [6], in experiment [7] and in experiment [8] was inactive.

Regarding `Cc1cc(C2CCCCN2C)ccc1-c1ccc(C(=O)N2CCc3cc4c(cc32)C2(CCN(C)CC2)CO4)cc1` (stereo unspecified), the growth inhibition in experiment [1] is 94% (active); in experiment [4], 95% (active). Besides, the inhibition is 37% in experiment [2] and 1% in experiment [3]. In addition, the outcome in experiment [5], in experiment [6], in experiment [7] and in experiment [8] was inactive.

For the molecule `CN1[C@@H]2CC[C@H]1c1cc(NC(=O)c3cc(-c4ccc(Cl)cc4)cs3)ccc12`, the values for the growth inhibition in experiment [1] and in experiment [4] were 35% and 90% (active), respectively. For the same molecule, the figures for the inhibition in experiment [2] and in experiment [3] were 62% (active) and -2%, respectively. The outcome in experiment [5], in experiment [6], in experiment [7] and in experiment [8] was inactive.

As for `CCCCC/C=C/C(=O)NC1CCC(CN2CCC(c3c[nH]c4ccccc34)CC2)CC1` (stereo unspecified), the growth inhibition in experiment [1] is 11%; in experiment [4], 87% (active). The inhibition in experiment [2] was 19%; in experiment [3] it was -1%. Further, the result in experiment [5], in experiment [6], in experiment [7] and in experiment [8] was inactive.

Take `O=C(/C=C/c1ccc(Cl)cc1)NC1CCC(CN2CCC(c3c[nH]c4ccccc34)CC2)CC1` (stereo unspecified): the growth inhibition in experiment [1] was 67% (active) and 90% (active); in experiment [4], 99% (active) and 100% (active). The inhibition in experiment [2] is 39% and 40%; in experiment [3], -6% and 4%. Further, the result in experiment [5], in experiment [6], in experiment [7] and in experiment [8] was inactive.

Turning to `O=C(COc1ccc(Cl)cc1)N1CCC(CN2CCC(c3c[nH]c4ccccc34)CC2)CC1`, the growth inhibition in experiment [1] was 13%; in experiment [4], 89% (active). Also, the inhibition is 48% in experiment [2] and 1% in experiment [3]. For the same molecule, the outcome in experiment [5], in experiment [6], in experiment [7] and in experiment [8] was inactive.

In the case of `COc1cc(NC(=O)c2nn(CCCN3CCC4(CC3)C(=O)NCN4c3ccccc3)cc2-c2ccc(Cl)c(Cl)c2)cc(OC)c1OC`, the results for the growth inhibition in experiment [1] and in experiment [4] were 75% (active) and 97% (active), respectively. Moreover, the inhibition in experiment [2] was -4%; in experiment [3] it was 1%. Further, the outcome in experiment [5], in experiment [6], in experiment [7] and in experiment [8] was inactive.

Turning to `Cc1nc2ccccc2n1C1C[C@H]2CC[C@@H](C1)N2Cc1nccn1-c1ccccc1` (stereo partly specified), the growth inhibition in experiment [1] is 96% (active); in experiment [4], 94% (active). The inhibition in experiment [2] was 0%; in experiment [3], -4%. In addition, the outcome in experiment [5], in experiment [6], in experiment [7] and in experiment [8] was inactive.

Take `CC(C)CNCc1cccc(-c2cccc(CN(C(=O)NC3CCCCC3)C3CCN(Cc4ccccc4)CC3)c2)c1`: the growth inhibition was 87% (active) in experiment [1] and 97% (active) in experiment [4]. Moreover, the inhibition in experiment [2] was 32%; in experiment [3] it was 8%. Further, the outcome in experiment [5], in experiment [6], in experiment [7] and in experiment [8] was inactive.

With `Cc1ccc(CC(C)NCC(O)c2cccc([N+](=O)[O-])c2)cc1` (stereo unspecified), the growth inhibition is 85% (active) in experiment [1] and 97% (active) in experiment [4]. The inhibition was -6% in experiment [2] and -2% in experiment [3]. Besides, the result in experiment [5], in experiment [6], in experiment [7] and in experiment [8] was inactive.

As for `N=c1c2c(n(Cc3ccc(Cl)cc3Cl)c3c1CCC3)CCCC2`, the growth inhibition is 73% (active) in experiment [1] and 94% (active) in experiment [4]. Besides, the results for the inhibition in experiment [2] and in experiment [3] were -5% and 3%, respectively. Also, the result in experiment [5], in experiment [6], in experiment [7] and in experiment [8] was inactive.

In the case of `Cc1[nH]c2ccc([N+](=O)[O-])cc2c1C1=CCN(C)CC1`, the growth inhibition in experiment [1] was 68% (active); in experiment [4], 86% (active). In addition, the inhibition in experiment [2] was 6%; in experiment [3], 4%. Moreover, the outcome in experiment [5], in experiment [6], in experiment [7] and in experiment [8] was inactive.

With `Cc1ccc(C)c(N2CCN(Cc3ccccc3O)CC2)c1`, the growth inhibition in experiment [1] is 90% (active); in experiment [4], 100% (active). In addition, the inhibition was 11% in experiment [2] and 5% in experiment [3]. Besides, the result in experiment [5], in experiment [6], in experiment [7] and in experiment [8] was inactive.

For `COCCNCc1ccc(-c2ccc(CN(C(=O)Nc3ccccc3)C3CCN(Cc4ccccc4)CC3)cc2)cc1`, the growth inhibition in experiment [1] was 39%; in experiment [4], 98% (active). Moreover, the inhibition in experiment [2] is 16%; in experiment [3], -5%. For the same molecule, the outcome in experiment [5], in experiment [6], in experiment [7] and in experiment [8] was inactive.

As for `CN1CC=C(c2c[nH]c3ccc(Sc4ccccc4)cc23)CC1`, the growth inhibition was 99% (active) in experiment [1] and 98% (active) in experiment [4]. The inhibition in experiment [2] was 36%; in experiment [3] it was -2%. Moreover, the outcome in experiment [5], in experiment [6], in experiment [7] and in experiment [8] was inactive.

With `COc1ccccc1CC(C)NCC(O)c1cccc(Cl)c1` (stereo unspecified), the figures for the growth inhibition in experiment [1] and in experiment [4] were 98% (active) and 97% (active), respectively. The inhibition was 13% in experiment [2] and -6% in experiment [3]. Further, the outcome in experiment [5], in experiment [6], in experiment [7] and in experiment [8] was inactive.

For the molecule `COc1ccc(C[C@H](C)NC[C@H](O)c2cccc(Cl)c2)cc1F`, the growth inhibition in experiment [1] is 75% (active); in experiment [4], 89% (active). Further, the figures for the inhibition in experiment [2] and in experiment [3] were 6% and -2%, respectively. Besides, the result in experiment [5], in experiment [6], in experiment [7] and in experiment [8] was inactive.

Take `Oc1ccc(Cl)cc1CN1CCC(CCOC(c2ccccc2)c2ccccc2)CC1`: the figures for the growth inhibition in experiment [1] and in experiment [4] were 99% (active) and 98% (active), respectively. Besides, the values for the inhibition in experiment [2] and in experiment [3] were 14% and 4%, respectively. For the same molecule, the outcome in experiment [5], in experiment [6], in experiment [7] and in experiment [8] was inactive.

Consider `CC[C@H]1CN2CC[C@H]1C[C@H]2[C@H](O)c1cc(N2CCC3CCCCC3C2)nc2ccc(OC)cc12` (stereo partly specified), for which the growth inhibition in experiment [1] was 99% (active); in experiment [4], 100% (active). For the same molecule, the inhibition is 50% (active) in experiment [2] and -4% in experiment [3]. Also, the outcome in experiment [5], in experiment [6], in experiment [7] and in experiment [8] was inactive.

Turning to `O=C(/C=C/c1ccc(Cl)c(Cl)c1)NC1CCC(N2CCC(c3c[nH]c4ccccc34)CC2)CC1` (stereo unspecified), the growth inhibition was 69% (active) in experiment [1] and 100% (active) in experiment [4]. Further, the inhibition in experiment [2] is 41%; in experiment [3], 7%. The outcome in experiment [5], in experiment [6], in experiment [7] and in experiment [8] was inactive.

On to `O=C(/C=C/c1ccc(Cl)c(Cl)c1)NC[C@@H]1CCC[C@H](CN2CCC(c3c[nH]c4ccccc34)CC2)C1`, for which the growth inhibition in experiment [1] was 43%; in experiment [4], 98% (active). Further, the figures for the inhibition in experiment [2] and in experiment [3] were 61% (active) and -4%, respectively. Besides, the result in experiment [5], in experiment [6], in experiment [7] and in experiment [8] was inactive.
